A number with no mark means an inactive call.
Tested on: Ditylenchus dipsaci
Experiment: proportion of mobile D. dipsaci (mixed stage) relative to DMSO control (fraction of DMSO control); higher = more viable, less nematicidal, active = 0.86 or less; extreme values may be limits of the assay
Details: 60 µM; 5 days; temperature: 20 °C
Summary of the method: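 Ditylenchus dipsaci nematodes were cultured on pea plants in Gamborg B-5 agar, then extracted into water through a filter funnel, and roughly 20 worms in distilled water were placed in each well of a 96-well plate. Compound was pinned in to a final concentration of 60 µM (0.6% v/v DMSO), and the sealed plates were shaken at 200 rpm for 5 days at 20 °C. Mobile worms were counted under the microscope after 2 µL of 1 M NaOH was added. Mobility is given relative to DMSO controls as the mean of two biological replicates.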

Structure (SMILES)	proportion of mobile D. dipsaci
CC(C)(C)NC(=O)CSc1nnc(-c2ccc(C(C)(C)C)cc2)o1	1
CC(C)C(=O)Nc1ccccc1-c1nc(-c2ccccc2)no1	1
Cc1ccc(-c2noc(C3CCCCC3)n2)cc1	1
Clc1cccc(OCc2nc(-c3cccs3)no2)c1	1
COc1nc(C)ccc1-c1noc(-c2ccc(Cl)cc2)n1	1
O=C(CSc1nnc(-c2ccccc2)o1)Nc1ccccc1C(F)(F)F	1
Clc1ccc(CSc2nnc(-c3ccccc3Cl)o2)cc1	1
CC1CCN(C(=O)CSc2nnc(-c3cccc(Cl)c3)o2)CC1	1
O=C(CSc1nnc(-c2ccc(Cl)cc2)o1)c1ccccc1	1
O=C(CSc1nnc(-c2ccc(Cl)cc2)o1)Nc1nccs1	1
O=C(CSc1nnc(-c2cccnc2)o1)c1ccc2ccccc2c1	1
CCOc1cc(-c2nc(-c3cc4ccccc4nc3OC)no2)cc(OCC)c1OCC	1
Cc1cccc(-c2noc(-c3cccc(Cl)c3)n2)c1	1
Cc1cc(OCc2nc(-c3ccccc3)no2)ccc1Br	1
Cc1cccc(-c2noc(-c3ccc(Br)cc3)n2)c1	1
Cc1cnnn1-c1ccc(-c2nc(-c3ccc(Cl)cc3)no2)cc1	1
Cc1ccc(C)c(OCc2nc(-c3ccccc3Cl)no2)c1	1
Clc1ccc(OCc2nc(-c3ccccn3)no2)c(Br)c1	1
Nc1nc(CSc2nnc(-c3ccccc3)o2)cs1	1
O=C(CSc1nnc(-c2ccc(Cl)cc2)o1)NC1CCCCC1	1

Structure (SMILES)	proportion of mobile D. dipsaci
CCN(CC)C(=O)CSc1nnc(-c2ccc(Cl)cc2Cl)o1	1
COc1ccc(Cl)cc1-c1noc(COc2ccccc2)n1	1
Cc1ccc(-c2noc(-c3cccc(C)c3)n2)cc1	1
CCc1nnc(NC(=O)CSc2nnc(-c3cccc(C)c3)o2)s1	1
Cc1cc(OCc2nc(-c3ccccn3)no2)ccc1Br	1
COc1cccc(-c2noc(COc3ccc(C)c(C)c3)n2)c1	1
Cn1c(SCc2nc(-c3cccs3)no2)nnc1-c1ccco1	1
Fc1ccc(-c2nc(-c3ccc(Br)cc3)no2)cc1	1
O=C(CSc1nnc(-c2ccco2)o1)Nc1ccc(Br)cn1	1
Cc1ccc(C)c(-c2nc(-c3ccc(Cl)cc3)no2)c1	1
O=C(c1ccccc1-c1nc(-c2ccccc2Cl)no1)N1CCCC1	1
Cc1ccc(-c2nnc(SCc3c(C)cc(C)cc3C)o2)cc1	1
Brc1ccc(-c2noc(COc3ccccc3)n2)cc1	1
Cc1ccc(C(=O)Nc2ccccc2-c2nc(-c3cccnc3)no2)cc1C	1
CNC(=O)c1ccccc1-c1nc(-c2ccc(F)cc2)no1	1
Cc1cc(OC(C)c2nc(-c3ccccn3)no2)ccc1Cl (centres undefined)	1
Cc1ccc(-c2nc(-c3ccccc3Br)no2)cc1	1
Brc1ccc(-c2nnc(-c3cccs3)o2)o1	0.362 (active)
Cc1cc(OCc2nc(-c3cccnc3)no2)c(C)c(C)c1Br	1
